target: T1, FAM105A (UniProt Q9NUU6); experiment: log2 ratio of Biotin-Ahx-Ub-VS probe labelling (fragment/DMSO); higher = less target engagement (more negative = stronger competition), active = hit call of the paper (q ≤ 0.05, log2 ratio ≤ -1); settings: compound concentration: 200 uM; treatment time: 3 h
T1 sequence (whole entry): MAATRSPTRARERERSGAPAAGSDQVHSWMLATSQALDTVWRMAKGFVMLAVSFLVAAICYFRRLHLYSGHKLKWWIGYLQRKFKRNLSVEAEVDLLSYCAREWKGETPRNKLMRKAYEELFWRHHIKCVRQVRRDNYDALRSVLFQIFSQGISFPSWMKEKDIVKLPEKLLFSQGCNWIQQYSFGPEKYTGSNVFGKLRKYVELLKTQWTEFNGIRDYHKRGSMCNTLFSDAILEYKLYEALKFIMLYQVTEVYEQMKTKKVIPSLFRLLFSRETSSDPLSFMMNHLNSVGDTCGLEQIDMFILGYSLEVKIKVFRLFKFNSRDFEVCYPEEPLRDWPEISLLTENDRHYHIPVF
Method in brief: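 In triplicate, 495 µg of HEK293T lysate per sample was incubated with fragment at 200 µM or vehicle for 3 h. Biotin-Ahx-Ub-VS was then added to 0.5 µM final for 1 h, and labelled DUBs were captured with NeutrAvidin, digested with LysC and trypsin, and measured by diaPASEF LC-MS/MS. Data are average log2 fragment/vehicle ratios by unpaired t-test from global-median-normalised Spectronaut label-free quantities, restricted to proteins with ≥2 unique peptides.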

log2 ratio of Biotin-Ahx-Ub-VS probe labelling, inactive:
Cl.O=C(CCl)N1CCC(n2nc3ccccc3n2)CC1 0.315
Cc1cccc(C)c1NC(=O)CCl 0.266
CCN(C(=O)CCl)C1CCS(=O)(=O)C1 (stereo not given) 0.291
Cl.O=C(CCl)N[C@H]1C[C@@H](n2cccn2)C1 -0.138
Cc1ccc2nnc(CNC(=O)CCl)n2c1 0.283
O=C(CCl)Nc1ccc(N2CCCC2=O)cc1 0.0919
Cl.O=C(CCl)NCc1ccnc(Oc2ccccc2F)c1 -0.0684
O=C(CCl)N1CCC(S(=O)(=O)c2ccc(F)cc2)CC1 -0.39
Cl.O=C(CCl)N1CCn2ncc(O)c2C1 -0.377
Cc1cccc(NC(=O)CCl)c1C 0.19
CCN(C(=O)CCl)C1CCCCC1 -0.207
O=C(CCl)NC1(c2ccc3c(c2)OCCO3)CCCC1 0.0394
O=C(CCl)N1CCN(C(=O)Nc2ccccc2)CC1 0.233
O=C(CCl)NC(Cn1ccccc1=O)c1ccccc1 (stereo not given) 0.0796
CC1CCc2onc(CNC(=O)CCl)c2C1 (stereo not given) 0.123
O=C(CCl)N1CCCCCC1c1ncon1 (stereo not given) 0.156
Cc1cccc(N(CCC#N)C(=O)CCl)c1C -0.0506
O=C(CCl)Nc1ccccc1C(F)(F)F 0.257
Cc1ccccc1OCC(=O)N1CCN(C(=O)CCl)CC1 0.252
CN(C)C(=O)c1ccc(CNC(=O)CCl)cc1 0.248
